# Tests used:
# Experiment in all cases: DAPPL (digital affinity profiling via proximity ligation, sequencing); 10 mM Tris-HCl pH 7.5, 50 mM NaCl, 1 mM DTT, 4% glycerol, room temperature, 30 min; GST-TFs on glutathione beads, 16-mer random dsDNA library, 0.1% formaldehyde crosslink after washing; high values mean tight binding
# [1] = molecular target: T1, FLI1 (Homo sapiens, UniProt Q01543 1-452); settings: protein: recombinant; tags: N-terminal GST; dsDNA, one strand shown
# T1 sequence: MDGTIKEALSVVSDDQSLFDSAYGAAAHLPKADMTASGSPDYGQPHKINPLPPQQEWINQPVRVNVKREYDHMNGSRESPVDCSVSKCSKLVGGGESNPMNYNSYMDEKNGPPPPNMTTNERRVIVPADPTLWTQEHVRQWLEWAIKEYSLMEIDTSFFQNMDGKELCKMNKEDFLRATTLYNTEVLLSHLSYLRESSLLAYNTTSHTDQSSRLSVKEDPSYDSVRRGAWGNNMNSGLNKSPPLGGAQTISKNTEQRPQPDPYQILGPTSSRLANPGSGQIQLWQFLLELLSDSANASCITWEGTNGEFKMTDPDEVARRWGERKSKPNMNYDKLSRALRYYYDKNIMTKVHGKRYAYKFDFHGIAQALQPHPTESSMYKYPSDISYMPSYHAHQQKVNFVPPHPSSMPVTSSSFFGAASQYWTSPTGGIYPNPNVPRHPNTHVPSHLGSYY
# Outline: (§1)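 A tag-only sample was pooled with DNA-barcoded human transcription factors that had been expressed in yeast as GST fusions and captured on glutathione beads. The pools were incubated for 30 min at room temperature with 200 nmole of a random double-stranded 16-mer DNA library in Tris/NaCl/DTT/glycerol buffer, then washed, crosslinked with 0.1% formaldehyde, proximity-ligated (BsaI/T4 ligase, 1 h, 37 °C), PCR-amplified and sequenced on an Illumina NextSeq500. Binding signal is each hexamer's read frequency for a factor divided by its frequency for the tag-only sample.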
# [2] = molecular target: T2, ELK1 (Homo sapiens, UniProt P19419 1-428); settings: protein: recombinant; tags: N-terminal GST; dsDNA, one strand shown
# T2 sequence: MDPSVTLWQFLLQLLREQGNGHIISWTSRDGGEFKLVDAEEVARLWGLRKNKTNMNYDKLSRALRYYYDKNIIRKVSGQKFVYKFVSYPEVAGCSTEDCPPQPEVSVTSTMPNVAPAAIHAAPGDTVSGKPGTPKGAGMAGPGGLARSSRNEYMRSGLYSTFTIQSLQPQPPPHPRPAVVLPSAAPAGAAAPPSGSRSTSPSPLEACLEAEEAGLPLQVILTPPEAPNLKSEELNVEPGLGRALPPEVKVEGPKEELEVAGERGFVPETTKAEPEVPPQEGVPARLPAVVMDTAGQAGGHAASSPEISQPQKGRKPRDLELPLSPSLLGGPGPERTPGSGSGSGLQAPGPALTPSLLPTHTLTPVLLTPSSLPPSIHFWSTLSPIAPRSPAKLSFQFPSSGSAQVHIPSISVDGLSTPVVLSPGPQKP
# Outline: as §1
# [3] = molecular target: T3, GABPA (Homo sapiens, UniProt Q06546 1-454); settings: protein: recombinant; tags: N-terminal GST; dsDNA, one strand shown
# T3 sequence: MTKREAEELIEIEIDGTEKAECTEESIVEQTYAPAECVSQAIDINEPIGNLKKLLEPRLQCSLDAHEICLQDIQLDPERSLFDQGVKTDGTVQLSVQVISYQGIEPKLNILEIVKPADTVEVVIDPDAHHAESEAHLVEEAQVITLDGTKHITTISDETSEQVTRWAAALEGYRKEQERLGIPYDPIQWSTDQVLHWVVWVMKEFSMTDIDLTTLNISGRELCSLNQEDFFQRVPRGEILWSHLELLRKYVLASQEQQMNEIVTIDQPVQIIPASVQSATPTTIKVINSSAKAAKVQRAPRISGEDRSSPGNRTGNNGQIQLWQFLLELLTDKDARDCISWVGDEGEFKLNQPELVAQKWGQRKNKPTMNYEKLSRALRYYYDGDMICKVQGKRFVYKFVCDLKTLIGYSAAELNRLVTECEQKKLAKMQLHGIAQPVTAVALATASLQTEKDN
# Outline: as §1
# [4] = molecular target: T4, ERG (Homo sapiens, UniProt P11308 1-479); settings: protein: recombinant; tags: N-terminal GST; dsDNA, one strand shown
# T4 sequence: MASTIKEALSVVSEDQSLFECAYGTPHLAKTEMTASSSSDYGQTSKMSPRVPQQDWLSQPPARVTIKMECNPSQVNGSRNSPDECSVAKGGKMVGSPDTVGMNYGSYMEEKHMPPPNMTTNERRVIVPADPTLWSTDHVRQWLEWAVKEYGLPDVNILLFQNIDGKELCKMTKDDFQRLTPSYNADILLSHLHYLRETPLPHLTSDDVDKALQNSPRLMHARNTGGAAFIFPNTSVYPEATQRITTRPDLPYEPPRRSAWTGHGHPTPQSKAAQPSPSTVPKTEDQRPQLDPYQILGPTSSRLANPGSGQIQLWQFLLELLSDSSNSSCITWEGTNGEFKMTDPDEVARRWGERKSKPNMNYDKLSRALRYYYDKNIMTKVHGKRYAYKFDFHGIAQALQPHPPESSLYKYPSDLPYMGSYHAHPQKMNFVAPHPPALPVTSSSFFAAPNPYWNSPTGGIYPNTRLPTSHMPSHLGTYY
# Outline: as §1
# [5] = molecular target: ELF1 (Homo sapiens, UniProt P32519 1-619); settings: protein: recombinant; tags: N-terminal GST; dsDNA, one strand shown
# Sequence of ELF1 (P32519 whole entry): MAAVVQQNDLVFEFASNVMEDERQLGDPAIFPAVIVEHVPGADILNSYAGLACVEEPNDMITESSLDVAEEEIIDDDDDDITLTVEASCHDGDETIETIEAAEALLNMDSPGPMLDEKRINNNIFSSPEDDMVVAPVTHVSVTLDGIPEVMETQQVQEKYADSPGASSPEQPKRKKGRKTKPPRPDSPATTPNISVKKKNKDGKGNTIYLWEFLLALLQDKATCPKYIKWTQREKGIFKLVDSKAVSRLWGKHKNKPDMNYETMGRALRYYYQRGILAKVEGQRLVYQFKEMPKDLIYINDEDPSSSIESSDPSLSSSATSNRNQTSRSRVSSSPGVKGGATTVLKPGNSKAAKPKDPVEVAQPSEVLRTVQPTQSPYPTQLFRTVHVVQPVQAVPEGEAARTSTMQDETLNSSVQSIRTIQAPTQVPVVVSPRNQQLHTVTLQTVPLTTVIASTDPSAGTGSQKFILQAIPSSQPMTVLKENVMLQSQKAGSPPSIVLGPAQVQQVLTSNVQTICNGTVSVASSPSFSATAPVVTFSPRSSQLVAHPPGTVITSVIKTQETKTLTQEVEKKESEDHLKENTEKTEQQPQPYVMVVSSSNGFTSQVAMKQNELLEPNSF
# Outline: as §1
# [6] = molecular target: T5, EHF (Homo sapiens, UniProt Q9NZC4 1-300); settings: protein: recombinant; tags: N-terminal GST; dsDNA, one strand shown
# T5 sequence: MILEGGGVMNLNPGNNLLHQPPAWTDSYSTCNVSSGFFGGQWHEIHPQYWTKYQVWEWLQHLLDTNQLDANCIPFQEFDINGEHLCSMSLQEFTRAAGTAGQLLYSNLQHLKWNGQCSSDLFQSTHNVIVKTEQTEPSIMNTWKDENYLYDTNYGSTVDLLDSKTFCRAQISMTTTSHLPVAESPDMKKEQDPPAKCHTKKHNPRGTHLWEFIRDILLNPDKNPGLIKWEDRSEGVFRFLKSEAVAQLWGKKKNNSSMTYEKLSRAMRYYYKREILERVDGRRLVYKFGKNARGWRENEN
# Outline: as §1
# [7] = molecular target: SPI1 (Homo sapiens, UniProt P17947 1-270); settings: protein: recombinant; tags: N-terminal GST; dsDNA, one strand shown
# Outline: as §1
# [8] = molecular target: SPIB (Homo sapiens, UniProt Q01892 1-262); settings: protein: recombinant; tags: N-terminal GST; dsDNA, one strand shown
# Sequence of SPIB (Q01892 whole entry): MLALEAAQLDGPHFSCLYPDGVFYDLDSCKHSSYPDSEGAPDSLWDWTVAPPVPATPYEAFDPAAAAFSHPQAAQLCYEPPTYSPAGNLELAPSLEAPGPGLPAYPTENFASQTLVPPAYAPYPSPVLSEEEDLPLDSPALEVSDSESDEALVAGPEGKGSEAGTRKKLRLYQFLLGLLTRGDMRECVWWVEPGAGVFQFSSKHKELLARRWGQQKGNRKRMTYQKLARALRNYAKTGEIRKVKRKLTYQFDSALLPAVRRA
# Outline: as §1
# [9] = molecular target: T6, ELK3 (Homo sapiens, UniProt P41970 1-407); settings: protein: recombinant; tags: N-terminal GST; dsDNA, one strand shown
# T6 sequence: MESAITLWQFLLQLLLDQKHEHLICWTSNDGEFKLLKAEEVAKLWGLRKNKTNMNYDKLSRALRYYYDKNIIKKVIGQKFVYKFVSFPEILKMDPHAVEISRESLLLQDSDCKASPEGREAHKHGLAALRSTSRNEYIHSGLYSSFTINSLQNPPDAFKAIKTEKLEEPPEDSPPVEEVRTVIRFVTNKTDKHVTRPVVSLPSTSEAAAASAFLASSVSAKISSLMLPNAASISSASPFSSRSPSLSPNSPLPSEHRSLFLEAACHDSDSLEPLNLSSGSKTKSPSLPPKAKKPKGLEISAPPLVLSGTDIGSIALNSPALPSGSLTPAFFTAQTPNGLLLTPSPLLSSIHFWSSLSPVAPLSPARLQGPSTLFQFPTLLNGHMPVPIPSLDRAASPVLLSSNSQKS
# Outline: as §1
# [10] = molecular target: T7, FEV (Homo sapiens, UniProt Q99581 1-238); settings: protein: recombinant; tags: N-terminal GST; dsDNA, one strand shown
# T7 sequence: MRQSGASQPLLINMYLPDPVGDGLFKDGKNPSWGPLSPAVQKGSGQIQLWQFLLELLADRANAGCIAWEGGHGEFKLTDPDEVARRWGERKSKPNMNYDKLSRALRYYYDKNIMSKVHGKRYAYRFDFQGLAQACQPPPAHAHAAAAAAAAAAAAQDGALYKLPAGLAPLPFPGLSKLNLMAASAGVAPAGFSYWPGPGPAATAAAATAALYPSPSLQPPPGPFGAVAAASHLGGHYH
# Outline: as §1
# [11] = molecular target: ETV5 (Homo sapiens, UniProt P41161 1-510); settings: protein: recombinant; tags: N-terminal GST; dsDNA, one strand shown
# Sequence of ETV5 (P41161 whole entry): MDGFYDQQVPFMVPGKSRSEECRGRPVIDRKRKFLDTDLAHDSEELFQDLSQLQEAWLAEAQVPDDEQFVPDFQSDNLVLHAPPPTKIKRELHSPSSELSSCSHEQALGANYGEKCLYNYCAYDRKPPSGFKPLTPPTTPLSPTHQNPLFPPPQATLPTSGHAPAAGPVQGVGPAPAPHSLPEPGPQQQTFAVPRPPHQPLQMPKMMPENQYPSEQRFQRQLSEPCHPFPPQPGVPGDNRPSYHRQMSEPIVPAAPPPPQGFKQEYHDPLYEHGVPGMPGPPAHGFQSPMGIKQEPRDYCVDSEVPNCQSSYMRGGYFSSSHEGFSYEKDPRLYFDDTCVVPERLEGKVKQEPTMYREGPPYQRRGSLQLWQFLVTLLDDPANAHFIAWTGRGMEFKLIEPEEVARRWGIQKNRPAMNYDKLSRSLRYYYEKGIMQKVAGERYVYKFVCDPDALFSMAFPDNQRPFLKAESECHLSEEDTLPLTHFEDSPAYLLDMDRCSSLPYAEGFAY
# Outline: as §1
# [12] = molecular target: HSF1 (Homo sapiens, UniProt Q00613 1-529); settings: protein: recombinant; tags: N-terminal GST; chain copies: 3; dsDNA, one strand shown
# Sequence of HSF1 (Q00613 whole entry): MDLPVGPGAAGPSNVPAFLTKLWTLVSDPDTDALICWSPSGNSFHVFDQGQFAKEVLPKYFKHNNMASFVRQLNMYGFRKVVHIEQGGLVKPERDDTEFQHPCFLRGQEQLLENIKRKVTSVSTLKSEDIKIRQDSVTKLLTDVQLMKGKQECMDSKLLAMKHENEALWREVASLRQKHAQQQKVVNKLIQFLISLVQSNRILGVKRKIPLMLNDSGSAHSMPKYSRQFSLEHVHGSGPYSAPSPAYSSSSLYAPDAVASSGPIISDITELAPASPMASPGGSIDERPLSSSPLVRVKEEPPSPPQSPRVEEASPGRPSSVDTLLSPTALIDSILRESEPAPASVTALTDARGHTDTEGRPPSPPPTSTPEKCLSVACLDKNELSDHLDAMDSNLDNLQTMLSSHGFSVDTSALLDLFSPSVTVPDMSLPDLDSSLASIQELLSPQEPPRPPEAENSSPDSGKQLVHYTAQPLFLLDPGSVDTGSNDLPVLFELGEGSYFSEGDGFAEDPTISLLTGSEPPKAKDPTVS
# Outline: as §1
# [13] = molecular target: T8, SPIC (Homo sapiens, UniProt Q8N5J4 1-248); settings: protein: recombinant; tags: N-terminal GST; dsDNA, one strand shown
# T8 sequence: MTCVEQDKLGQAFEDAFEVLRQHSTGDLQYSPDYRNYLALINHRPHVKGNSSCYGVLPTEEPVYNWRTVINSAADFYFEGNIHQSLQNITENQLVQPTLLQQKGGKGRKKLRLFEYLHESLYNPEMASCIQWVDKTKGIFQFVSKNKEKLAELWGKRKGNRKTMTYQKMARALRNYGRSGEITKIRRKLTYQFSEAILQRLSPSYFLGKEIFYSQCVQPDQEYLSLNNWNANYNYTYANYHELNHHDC
# Outline: as §1
# [14] = molecular target: ELF4 (Homo sapiens, UniProt Q99607 1-663); settings: protein: recombinant; tags: N-terminal GST; dsDNA, one strand shown
# Sequence of ELF4 (Q99607 whole entry): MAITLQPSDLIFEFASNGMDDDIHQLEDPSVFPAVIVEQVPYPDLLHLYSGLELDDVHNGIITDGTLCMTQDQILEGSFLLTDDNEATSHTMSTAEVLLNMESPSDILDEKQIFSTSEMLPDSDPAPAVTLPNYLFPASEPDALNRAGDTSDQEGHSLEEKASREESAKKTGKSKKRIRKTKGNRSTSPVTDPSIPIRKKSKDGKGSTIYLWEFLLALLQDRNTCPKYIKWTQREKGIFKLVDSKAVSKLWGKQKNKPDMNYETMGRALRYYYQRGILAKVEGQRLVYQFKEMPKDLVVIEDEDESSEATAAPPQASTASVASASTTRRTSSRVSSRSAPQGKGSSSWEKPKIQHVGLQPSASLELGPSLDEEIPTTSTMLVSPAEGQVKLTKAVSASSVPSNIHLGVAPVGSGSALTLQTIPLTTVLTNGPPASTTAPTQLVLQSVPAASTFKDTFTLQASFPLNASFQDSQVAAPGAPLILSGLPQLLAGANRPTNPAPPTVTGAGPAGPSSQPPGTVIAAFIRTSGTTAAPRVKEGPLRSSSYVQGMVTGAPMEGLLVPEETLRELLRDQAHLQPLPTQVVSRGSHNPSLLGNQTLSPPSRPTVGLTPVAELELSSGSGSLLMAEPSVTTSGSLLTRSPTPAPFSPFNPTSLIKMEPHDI
# Outline: as §1
# [15] = molecular target: T9, ELK4 (Homo sapiens, UniProt P28324-2 1-405); settings: protein: recombinant; tags: N-terminal GST; dsDNA, one strand shown
# T9 sequence: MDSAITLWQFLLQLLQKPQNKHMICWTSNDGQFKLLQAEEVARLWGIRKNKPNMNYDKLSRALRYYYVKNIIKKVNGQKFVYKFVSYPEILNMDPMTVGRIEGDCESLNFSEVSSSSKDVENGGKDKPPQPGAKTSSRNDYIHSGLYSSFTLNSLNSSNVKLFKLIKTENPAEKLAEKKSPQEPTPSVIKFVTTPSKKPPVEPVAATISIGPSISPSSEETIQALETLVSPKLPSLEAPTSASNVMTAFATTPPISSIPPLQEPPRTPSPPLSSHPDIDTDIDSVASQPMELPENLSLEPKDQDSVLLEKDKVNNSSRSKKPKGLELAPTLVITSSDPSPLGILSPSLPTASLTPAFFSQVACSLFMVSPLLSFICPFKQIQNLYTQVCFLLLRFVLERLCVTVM
# Outline: as §1
# [16] = molecular target: T10, ETV2 (Homo sapiens, UniProt O00321 1-342); settings: protein: recombinant; tags: N-terminal GST; dsDNA, one strand shown
# T10 sequence: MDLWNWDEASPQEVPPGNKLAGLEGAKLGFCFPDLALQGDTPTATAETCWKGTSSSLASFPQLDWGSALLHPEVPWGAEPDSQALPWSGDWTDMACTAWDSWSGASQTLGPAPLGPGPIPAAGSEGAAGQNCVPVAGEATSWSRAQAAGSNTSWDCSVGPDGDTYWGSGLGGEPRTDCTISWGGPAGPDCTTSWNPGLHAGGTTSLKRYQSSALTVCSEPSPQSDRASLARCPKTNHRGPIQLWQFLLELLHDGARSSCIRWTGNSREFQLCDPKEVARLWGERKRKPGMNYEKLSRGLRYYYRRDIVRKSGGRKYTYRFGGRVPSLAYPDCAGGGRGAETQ
# Outline: as §1
# [17] = molecular target: T11, ELF3 (Homo sapiens, UniProt P78545 1-371); settings: protein: recombinant; tags: N-terminal GST; dsDNA, one strand shown
# T11 sequence: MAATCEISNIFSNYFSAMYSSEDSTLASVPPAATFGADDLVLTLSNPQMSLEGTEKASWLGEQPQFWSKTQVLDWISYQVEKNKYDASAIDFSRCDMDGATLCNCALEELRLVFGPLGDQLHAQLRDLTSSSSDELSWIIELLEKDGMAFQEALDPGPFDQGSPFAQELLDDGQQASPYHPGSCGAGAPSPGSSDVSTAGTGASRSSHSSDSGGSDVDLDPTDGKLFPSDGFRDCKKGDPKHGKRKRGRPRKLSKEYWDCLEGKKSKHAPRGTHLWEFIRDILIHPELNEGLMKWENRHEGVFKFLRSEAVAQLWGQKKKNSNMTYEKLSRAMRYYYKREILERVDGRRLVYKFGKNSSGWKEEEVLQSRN
# Outline: as §1
# [18] = molecular target: CRX (Homo sapiens, UniProt O43186 1-299); settings: protein: recombinant; tags: N-terminal GST; dsDNA, one strand shown
# Sequence of CRX (O43186 whole entry): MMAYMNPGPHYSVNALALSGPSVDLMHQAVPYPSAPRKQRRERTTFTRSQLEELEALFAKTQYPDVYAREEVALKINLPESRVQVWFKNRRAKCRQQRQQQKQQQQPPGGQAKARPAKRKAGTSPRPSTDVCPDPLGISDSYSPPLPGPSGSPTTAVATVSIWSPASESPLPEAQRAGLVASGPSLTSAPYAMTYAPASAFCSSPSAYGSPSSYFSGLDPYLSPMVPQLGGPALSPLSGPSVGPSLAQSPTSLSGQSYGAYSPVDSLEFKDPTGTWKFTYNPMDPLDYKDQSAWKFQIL
# Outline: as §1
# [19] = molecular target: ETV1 (Homo sapiens, UniProt P50549 1-477); settings: protein: recombinant; tags: N-terminal GST; dsDNA, one strand shown
# Sequence of ETV1 (P50549 whole entry): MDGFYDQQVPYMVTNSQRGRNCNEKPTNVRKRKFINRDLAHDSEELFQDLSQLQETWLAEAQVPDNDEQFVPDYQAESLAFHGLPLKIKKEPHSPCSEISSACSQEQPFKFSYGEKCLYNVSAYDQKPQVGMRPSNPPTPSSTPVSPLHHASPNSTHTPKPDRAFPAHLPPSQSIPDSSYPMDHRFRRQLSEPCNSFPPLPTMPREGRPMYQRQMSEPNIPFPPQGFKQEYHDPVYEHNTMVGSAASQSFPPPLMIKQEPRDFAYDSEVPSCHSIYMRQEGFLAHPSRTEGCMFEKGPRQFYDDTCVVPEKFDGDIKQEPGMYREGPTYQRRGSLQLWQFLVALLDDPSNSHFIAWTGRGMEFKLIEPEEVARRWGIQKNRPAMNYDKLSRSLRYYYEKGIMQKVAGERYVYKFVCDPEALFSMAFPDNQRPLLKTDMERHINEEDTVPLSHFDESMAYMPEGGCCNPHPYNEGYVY
# Outline: as §1
sequence,measurement,setting,value
CTCGCA,binding signal,[1],"1.34 fold enrichment (6-mer frequency, TF over GST control)"
same,binding signal,[2],"1.25 fold enrichment (6-mer frequency, TF over GST control)"
same,binding signal,[3],"1.29 fold enrichment (6-mer frequency, TF over GST control)"
same,binding signal,[4],"1.29 fold enrichment (6-mer frequency, TF over GST control)"
same,binding signal,[5],"1.27 fold enrichment (6-mer frequency, TF over GST control)"
same,binding signal,[6],"1.3 fold enrichment (6-mer frequency, TF over GST control)"
same,binding signal,[7],"1.27 fold enrichment (6-mer frequency, TF over GST control)"
same,binding signal,[8],"1.22 fold enrichment (6-mer frequency, TF over GST control)"
same,binding signal,[9],"1.17 fold enrichment (6-mer frequency, TF over GST control)"
same,binding signal,[10],"1.32 fold enrichment (6-mer frequency, TF over GST control)"
same,binding signal,[11],"1.19 fold enrichment (6-mer frequency, TF over GST control)"
same,binding signal,[12],"1.61 fold enrichment (6-mer frequency, TF over GST control)"
same,binding signal,[13],"1.43 fold enrichment (6-mer frequency, TF over GST control)"
same,binding signal,[14],"1.26 fold enrichment (6-mer frequency, TF over GST control)"
same,binding signal,[15],"1.29 fold enrichment (6-mer frequency, TF over GST control)"
same,binding signal,[16],"1.34 fold enrichment (6-mer frequency, TF over GST control)"
same,binding signal,[17],"1.26 fold enrichment (6-mer frequency, TF over GST control)"
same,binding signal,[18],"1.2 fold enrichment (6-mer frequency, TF over GST control)"
same,binding signal,[19],"1.26 fold enrichment (6-mer frequency, TF over GST control)"

# — article PMC7862700, “An all-to-all approach to the identification of sequence-specific readers for epigenetic DNA modifications on cytosine”
